Bioassay records: PubChem BioAssay, several laboratories
The list is not random: actives were taken first. Their share in the collection is about 3.8%.
HSP90 inh – inhibitors of HSP90 luciferase refolding in rabbit reticulocyte lysate; luciferase refolding luminescence, 3 h; inhibition, % at 5.6 µM; 290,000 tested, 0.91% active; AID 1789;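 active = inhibition above the screen-wide mean plus 3 SD, computed separately per campaign, cut at about 16% in these data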;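 note: 0% = DMSO wells and 100% = 60 µM geldanamycin wells; inhibitors lower the luminescence because luciferase stays unfolded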
HSF1 inhib – HSF1 inhibition | NIH3T3-HGL HSE-luciferase, MG132-induced, luminescence 8 h; hits give low values | activity change, negative = inhibition, % at 7.5 µM (by protocol) | 300,000 tested, 0.77% active | AID 2098;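 active = more than half of replicate wells show activity change below -50%, luminescence cut by over half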;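 note: luciferase reports HSF-1 transcriptional activity via heat shock element; 0% = median of DMSO wells and -100% = zero luminescence signal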
Hsp70 act – switches on Hsp70 transcription; HeLa Hsp70 promoter luciferase reporter, luminescence; scaled: vehicle 0, proteasome-inhibitor control 100%; 200,000 tested, 0.04% active; activation, % at 10 µM;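 active = activation above the mean across all tested compounds plus 3 SD, cutoff set per campaign, cut at about 5.5% in these data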;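 note: 100% = MG132 at 30 µM as the positive control and 0% = DMSO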
NALP1 yeast inh – NALP1 inhibition; inhibition, % at 10 µM; AID 2071; S. cerevisiae NALP1/ASC/caspase-1 growth, X-gal OD620, 72 h; 280,000 tested, 0.61% active; in the data active = inhibition mostly above about 24%, no sharp cut-off; inactive = mostly below about 32%
HSF-1 act – increases HSF-1 driven luciferase reporter signal | NIH3T3-HGL HSF-1 luciferase reporter, MG132, 8 h; 100% = twice DMSO control signal | activation, % at 9 µM | 300,000 tested, 1.7% active | AID 504408;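 active = mean replicate activation of at least 50% with a set share of replicates each reaching 50%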;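 note: 0% = median of the neutral control wells and 100% = twice that signal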
pCIP destab – lowers stability of the mouse p/CIP coactivator protein; Q05BA5; F442A p/CIP-EGFP cells, EGFP fluorescence, 16 h; 290,000 tested, 0.01% active; decrease of EGFP signal, % at 10 µM;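 active = EGFP signal decrease of at least 30% at 10 µM or well 3 SD below plate mean, unless failing retest; inactive = the rest, including hits failing retest or dose response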
Target sequence (Q05BA5 1-1403): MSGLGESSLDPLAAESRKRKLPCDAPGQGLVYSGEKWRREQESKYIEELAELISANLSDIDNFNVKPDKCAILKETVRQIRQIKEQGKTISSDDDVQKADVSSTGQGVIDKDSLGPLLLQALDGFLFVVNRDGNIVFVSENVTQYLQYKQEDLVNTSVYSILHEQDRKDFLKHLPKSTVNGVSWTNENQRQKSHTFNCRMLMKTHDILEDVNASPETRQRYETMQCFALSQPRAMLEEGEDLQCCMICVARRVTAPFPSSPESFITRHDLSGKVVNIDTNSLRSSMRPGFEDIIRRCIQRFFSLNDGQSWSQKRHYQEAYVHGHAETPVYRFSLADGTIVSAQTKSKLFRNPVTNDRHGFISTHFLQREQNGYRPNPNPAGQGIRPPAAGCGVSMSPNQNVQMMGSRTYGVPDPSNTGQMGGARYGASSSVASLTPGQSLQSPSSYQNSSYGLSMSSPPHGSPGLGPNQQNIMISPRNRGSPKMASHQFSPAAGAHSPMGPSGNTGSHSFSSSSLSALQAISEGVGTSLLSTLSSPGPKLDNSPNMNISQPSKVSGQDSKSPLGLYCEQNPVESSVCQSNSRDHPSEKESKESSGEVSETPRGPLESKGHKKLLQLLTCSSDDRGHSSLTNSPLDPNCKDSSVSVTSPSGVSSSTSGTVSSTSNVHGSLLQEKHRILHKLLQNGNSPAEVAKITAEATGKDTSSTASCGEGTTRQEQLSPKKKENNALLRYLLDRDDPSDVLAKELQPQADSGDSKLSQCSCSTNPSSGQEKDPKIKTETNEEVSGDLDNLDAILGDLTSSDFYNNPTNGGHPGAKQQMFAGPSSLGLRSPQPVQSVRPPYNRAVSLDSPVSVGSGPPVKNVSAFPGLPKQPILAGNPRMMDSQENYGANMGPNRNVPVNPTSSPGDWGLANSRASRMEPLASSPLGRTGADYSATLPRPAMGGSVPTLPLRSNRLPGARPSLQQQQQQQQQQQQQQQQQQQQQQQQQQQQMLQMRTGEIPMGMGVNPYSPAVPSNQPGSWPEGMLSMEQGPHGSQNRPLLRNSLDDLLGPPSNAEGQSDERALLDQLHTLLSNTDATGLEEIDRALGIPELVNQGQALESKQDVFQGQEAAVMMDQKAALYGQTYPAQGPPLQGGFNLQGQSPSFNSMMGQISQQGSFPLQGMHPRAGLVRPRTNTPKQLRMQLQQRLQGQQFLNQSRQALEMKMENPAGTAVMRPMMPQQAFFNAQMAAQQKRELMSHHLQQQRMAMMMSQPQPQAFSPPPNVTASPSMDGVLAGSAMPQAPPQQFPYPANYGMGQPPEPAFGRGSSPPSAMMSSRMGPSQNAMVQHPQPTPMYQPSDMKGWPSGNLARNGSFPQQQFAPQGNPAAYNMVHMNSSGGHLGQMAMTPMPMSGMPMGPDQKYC
Active calls of the source: *; nt = not tested or not shown.

SMILES | HSP90 inh | HSF1 inhib | Hsp70 act | NALP1 yeast inh | HSF-1 act | pCIP destab
COc1cc(OC)cc(C(=O)N2CCC(C(=O)Nc3ccc4c(c3)OCCO4)CC2)c1 | 4 | -6 | 0 | 32 | 6 | -9
Cc1ccc(/C=C/c2nnc(-c3ccccc3)o2)cc1 | -1 | 19 | 0 | 9 | 55* | -1
COc1ccc2nc(NC(=O)Nc3ccccc3)sc2c1 | 13 | 7 | 0 | 34 | 31 | 6
CC(=O)Nc1ccc(N2C(=O)c3ccc(S(=O)(=O)c4ccc(C(=O)O)cc4)cc3C2=O)cc1 | 1 | 7 | nt | 1 | 10 | -2
O=c1c2ccccc2nc2n1C(CSc1ccc(Br)cc1)CN2 (stereo not drawn) | -7 | -1 | 0 | 31* | -1 | -5
CN(CC(=O)Nc1cc(S(=O)(=O)N2CCCC2)ccc1Cl)Cc1cccs1 | 0 | 3 | nt | 11 | 13 | -12
Cn1c(SCc2ccc(Br)cc2)nc2ccccc2c1=O | 1 | 3 | nt | 22 | 24 | -14
O=C(O)c1ccc(N/N=C/c2ccc(-c3ccccc3)cc2)cc1 | 5 | -9 | 0 | 19 | 8 | 12
CSc1sc(C(=O)O)c2c1C(=O)CC(C)(C)C2 | nt | 2 | nt | nt | -10 | nt
COC(=O)c1cccc(NC(=O)CCNC(=O)c2ccco2)c1 | 0 | 0 | nt | 10 | 5 | 4
CCN(CC)S(=O)(=O)c1ccc(C)c(NC(=S)Nc2cccc(S(=O)(=O)N3CCCCCC3)c2)c1 | -2 | 21 | 0 | 26 | 56* | -17
C[C@H]1CN(CCc2ccccc2)C(=O)[C@@H]1CC(=O)NCc1ccccc1 | -3 | -3 | nt | 12 | 1 | -2
COc1cccc(/C=C/C(=O)c2ccc[nH]2)c1 | -4 | 50 | 0 | 42* | 86* | -4
CCN(CC)c1ccc(/C=C/c2nc3ccccc3s2)cc1 | 67* | -82* | 0 | 16 | -85 | -51
O=C(N=Nc1c(O)n(Cc2ccccc2)c2ccccc12)c1cc2ccccc2cc1O | -7 | 15 | 0 | 5 | 42 | 4
O=C(Nc1ccccc1O)c1csc2c1CCCC2 | -2 | 39 | 0 | 1 | 93* | -5
O=C(/C=C/c1cc([N+](=O)[O-])ccc1OC(F)F)Nc1cccc([N+](=O)[O-])c1 | 3 | -73* | nt | nt | -79 | -12
COc1ccc(C)cc1NC(=O)C(=O)NNC(=O)COc1ccc(Cl)cc1 | -3 | -85* | 0 | 3 | -88 | 6
Cc1ccc(NC(=O)C(=O)c2ccc(C)cc2)cc1 | 0 | 19 | nt | 9 | 61* | -3
COc1ccc(C(=O)Oc2ccc[nH]c2=O)cc1 | 2 | 6 | nt | 24 | 12 | -1
O=C(Cc1ccccc1)Nc1ccc2oc(=O)ccc2c1 | -5 | -4 | 0 | 36* | -12 | -12
O=C(CSc1nnc(Cn2cnc3ccccc32)o1)Nc1cccc2ccccc12 | -2 | 12 | 1 | 13 | 51* | 4
O=C1CSC(c2cn(-c3ccccc3)nc2-c2ccc3c(c2)OCCO3)N1CCN1CCOCC1 (stereo not drawn) | 3 | 14 | 0 | 10 | 58* | -7
O=S(=O)(Nc1nccs1)c1ccc(F)cc1 | -1 | -34 | 0 | 27* | -46 | -9
O=C(CSc1nc(N2CCOCC2)nc(N2CCOCC2)n1)Nc1ccccc1F | 3 | 1 | nt | -2 | 11 | -2
SMILES | HSP90 inh | HSF1 inhib | Hsp70 act | NALP1 yeast inh | HSF-1 act | pCIP destab
Clc1ccccc1Nc1nnc(-c2ccncc2)s1 | 22* | -2 | 0 | 32 | 31 | -11
Cc1cc(C)nc(NC(=O)COc2cc(Cl)cc(Cl)c2)n1 | 3 | -71* | 0 | -8 | -77 | 3
CCC(C)N(C(=O)COC(=O)c1nc2nc(C)cc(C)n2n1)C1CCS(=O)(=O)C1 (stereo not drawn) | nt | 4 | nt | nt | 5 | nt
Cn1nccc1C(=O)N1CCN(S(=O)(=O)c2ccc(Br)s2)CC1 | -3 | -4 | nt | 2 | -14 | -8
CCOc1ccc(C2=Nc3ccc(Br)cc3C(c3ccc(N4CCOCC4)cc3)=NN2)cc1 | 1 | 17 | 0 | 30 | 58* | -2
COc1ccc(-[n+]2c(C)cc(/C=C3\Sc4ccccc4N3C)cc2C)cc1 | 2 | -9 | 1 | 28* | 1 | -589
CCC1CCC(NC(=O)Nc2cccc(OC)c2)CC1 (stereo not drawn) | 2 | 25 | 0 | -2 | 62* | -2
COC(=O)C[C@H]1c2cc(C(F)(F)F)ccc2S(=O)(=O)N1Cc1ccccc1OC | nt | -3 | nt | nt | -7 | nt
Cc1ccc(S(=O)(=O)c2ccc([N+](=O)[O-])cn2)cc1 | -2 | -84* | nt | 35* | -88 | -12
CCC(=O)N1c2ccc(S(=O)(=O)CCC(=O)Nc3ccc(OC)cc3OC)cc2CC1C (stereo not drawn) | 3 | 20 | nt | 0 | 53* | -15
FC(F)(F)c1cccc(CNC2CCN(Cc3ccccc3)CC2)c1 | 1 | 3 | nt | 13 | 19 | -20
Cc1cccc(-n2cnc3c(c2=O)c2nc4ccccc4nc2n3Cc2ccco2)c1 | nt | 101 | nt | 9 | 104* | -9
CCOc1ccc(NC(=O)CN2CCN(C(=O)C3CCCO3)CC2)cc1 (stereo not drawn) | -4 | -6 | nt | -6 | -3 | -4
COC(=O)[C@@H]1C[C@H]2CC[C@H](O)C[C@H]2N1Cc1ccc(C)s1 | nt | 2 | nt | nt | -16 | -4
N#Cc1cc(Cl)c(NCC2CCCO2)cc1C#N (stereo not drawn) | 4 | 49 | nt | -2 | 89* | 2
N#CC1=C(N)C(C#N)(C#N)C(c2cccnc2)C2CC(c3ccccc3)CC=C12 (stereo not drawn) | 0 | -55* | 0 | 4 | -66 | -14
COc1ccc(-n2nnnc2S(=O)(=O)Cc2ccc(C(=O)O)cc2)cc1 | 5 | 90 | 0 | 9 | 94* | -7
C=CCOc1ccccc1CN(C(=O)CCl)c1ccc2c(c1)OCO2 | 8 | -93* | nt | -1 | -93 | -5
CCOC(=O)C1=C(CN2CCN(C(=O)c3ccco3)CC2)NC(=O)NC1c1ccc(OC)cc1 (stereo not drawn) | 1 | -88* | nt | 16 | -91 | -2
CCCc1ccc(-c2cc(C(=O)NCCc3ccc(S(N)(=O)=O)cc3)c3ccccc3n2)cc1 | 1 | 41 | 1 | 15 | 85* | -7
Cc1nc2sccn2c(=O)c1S(=O)(=O)Nc1ccc(N2CCN(C)CC2)cc1 | 0 | -1 | nt | 11 | 0 | -1
Cc1nc2ccc(NC(=O)NC(=O)c3c(Cl)cccc3Cl)cc2o1 | 0 | 9 | nt | nt | 29 | -2
COc1ccccc1NC(=O)C1CCN(S(=O)(=O)c2ccc3c(c2)NC(=O)CO3)CC1 | 5 | -5 | nt | 2 | -1 | -1
Cc1cccc(-n2cc(CN3CCN(Cc4nccn4C)CC3)c(-c3cccc(F)c3)n2)c1 | -1 | 28 | 0 | 3 | 65* | 4
O=C(CCl)N=c1sccn1Cc1ccc(Cl)cc1Cl | 0 | -98* | 0 | 21 | -98 | -5
Cn1cc([N+](=O)[O-])c(C(=O)Nc2ccc(C3CCCCC3)cc2)n1 | 0 | 94 | 0 | 2 | 75* | -24
